In all, about 320,000 compounds went through this assay and about 8,000 (2.5%) were called active. No stated cut-off is given here; in the data, active means activation above about 47%; inactive means the rest. This excerpt belongs to a sample that is enriched for actives.
Each compound was assayed against Aryl hydrocarbon receptor (Homo sapiens) (UniProt P35869) (assay: AHR activators, primary screen, cell-based, luminescence, luciferase reporter, human (AID 2796;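 further: 0% = vehicle wells and 100% = reference agonist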)). Conditions: AHR-responsive luciferase reporter cells, at 5 µM, hits give high values.
Chain of Aryl hydrocarbon receptor (Homo sapiens) (P35869 whole entry, looked up): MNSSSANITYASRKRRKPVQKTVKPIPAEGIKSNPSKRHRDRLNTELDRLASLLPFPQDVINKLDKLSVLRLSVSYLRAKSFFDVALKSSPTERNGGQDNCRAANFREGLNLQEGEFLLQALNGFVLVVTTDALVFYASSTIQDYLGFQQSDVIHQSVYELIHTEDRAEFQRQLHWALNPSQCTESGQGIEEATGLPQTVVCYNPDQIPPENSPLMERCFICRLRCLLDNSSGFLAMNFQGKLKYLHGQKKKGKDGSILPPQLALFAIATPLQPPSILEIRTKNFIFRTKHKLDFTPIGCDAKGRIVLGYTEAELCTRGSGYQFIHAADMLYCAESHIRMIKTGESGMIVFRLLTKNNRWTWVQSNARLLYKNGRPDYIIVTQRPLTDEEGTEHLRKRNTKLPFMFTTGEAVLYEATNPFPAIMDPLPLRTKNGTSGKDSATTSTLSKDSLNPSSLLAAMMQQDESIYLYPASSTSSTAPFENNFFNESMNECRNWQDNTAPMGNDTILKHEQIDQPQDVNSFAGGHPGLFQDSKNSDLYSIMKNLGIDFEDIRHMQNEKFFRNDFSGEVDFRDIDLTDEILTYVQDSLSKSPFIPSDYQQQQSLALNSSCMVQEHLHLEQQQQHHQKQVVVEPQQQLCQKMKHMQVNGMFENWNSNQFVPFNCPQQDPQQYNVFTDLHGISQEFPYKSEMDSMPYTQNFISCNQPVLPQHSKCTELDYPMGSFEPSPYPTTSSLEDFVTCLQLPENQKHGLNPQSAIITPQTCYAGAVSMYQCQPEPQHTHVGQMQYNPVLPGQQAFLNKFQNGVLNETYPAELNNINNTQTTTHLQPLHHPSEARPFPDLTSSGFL

Row | SMILES | activation
1 | COn1c(-c2ccc(Cl)cc2Cl)nc2ncccc21 | 2.64% (inactive)
2 | COC(=O)c1[nH]c2cccc(C)c2c1NC(=O)CN1CCCc2ccccc21 | 26.4% (inactive)
3 | O=C(Nc1ccc(S(=O)(=O)Nc2ccccn2)cc1)c1ccccc1 | -0.84% (inactive)
4 | COc1cccc(C(=O)Nc2nc3ccc(S(C)(=O)=O)cc3s2)c1 | 7.38% (inactive)
5 | O=C1/C(=C/c2ccc3c(c2)OCO3)Oc2cc(OCC(=O)N3CC(O)C[C@H]3C(=O)O)ccc21 (stereo partly specified) | 0.62% (inactive)
6 | c1ccc(-c2nccc(-c3ccc(-n4cnc5ccccc54)cc3)n2)nc1 | -6.06% (inactive)
7 | CCN(CC)c1ccc2cc(C(N)=O)/c(=N\NC(=O)c3ccncc3)oc2c1 | 78% (active)
8 | O=C(O)c1cccnc1NC1CCCC1 | -0.53% (inactive)
9 | O=C(CN1CCN(c2nc(-c3ccccc3)cs2)CC1)NCc1ccc2c(c1)OCO2 | 0.54% (inactive)
10 | O=C(c1c(F)cccc1Cl)N1CCN(S(=O)(=O)c2ccc3c(c2)OCCCO3)CC1 | -0.63% (inactive)
11 | CC(C)=CCN1CCN(Cc2ccc(Oc3ncccn3)cc2)CC1CCO (stereo unspecified) | -1.11% (inactive)
12 | Cc1ccc(C(=O)Nc2ccccc2-c2ccccc2)cc1S(=O)(=O)Nc1ccccc1 | 2.25% (inactive)
13 | CC(C)CNC(=S)Nc1ccc(F)cc1 | -0.24% (inactive)
14 | CC(C)NC(=O)CSc1ccccc1C(=O)NCc1ccc2c(c1)OCO2 | 1.44% (inactive)
15 | O=[N+]([O-])c1ccc(N/N=C/c2ccccc2)cc1 | -1.64% (inactive)
16 | NC(=O)Nc1ccccc1C(=O)NCCc1ccccc1 | 109% (active)
17 | COc1ccccc1CNC(=O)c1ccc(CS(=O)(=O)c2ccccc2)o1 | -0.56% (inactive)
18 | N#Cc1ccc(OCCN2C(=O)NC3(CCSC3)C2=O)cc1 (stereo unspecified) | -2.11% (inactive)
19 | CC1CN(CC(=O)NC(C)c2ccccc2)CC(C)O1 (stereo unspecified) | -1.1% (inactive)
20 | CC(=O)C1=C(O)C(=O)N(c2cccnc2)C1c1ccc([N+](=O)[O-])cc1 (stereo unspecified) | -2.61% (inactive)
21 | COC(=O)C1=CO[C@@H](O[C@@H]2O[C@H](CO)[C@@H](O)[C@H](O)[C@H]2O)C2C1C[C@H](O)[C@@H]2C (stereo partly specified) | 0.44% (inactive)
22 | CCOc1cc2[nH]c(=S)n(CCN3CCCCC3C)c(=O)c2cc1OCC (stereo unspecified) | 7.8% (inactive)
23 | Cc1cccc(NC(=O)c2ccc3ccccc3n2)n1 | 82.1% (active)

Row | SMILES | activation
24 | CCCCC(=O)Nc1ccc(C(=O)Nc2cc(C(F)(F)F)ccc2Cl)cc1 | 140% (active)
25 | CCOC(=O)C(=Cc1ccccc1OC)C(=O)OCC | -3.1% (inactive)
26 | Nc1ccccc1/C=N\N=C/c1ccccc1N | 38.4% (inactive)
27 | Cc1cccc(Nc2nc(-c3ccccc3)cs2)n1 | 95.5% (active)
28 | Cn1cc(Cl)c(C(=O)NNC(=S)Nc2cccc(Cl)c2)n1 | 125% (active)
29 | O=[N+]([O-])c1ccc(F)cc1Oc1nc(-c2cccnc2)nc2ccccc12 | 62.5% (active)
30 | Cc1c(C(=O)OCC(=O)N2CCCC2=O)oc2ccccc12 | 1.38% (inactive)
31 | C[C@H](CO)N1C[C@H](C)[C@@H](CN(C)S(=O)(=O)c2ccc(F)cc2)Oc2c(NC(=O)Nc3ccccc3)cccc2C1=O | 0.64% (inactive)
32 | Cc1cc(Nc2ccc(Br)cc2F)n2ncnc2n1 | 7.31% (inactive)
33 | CCN1C(=O)/C(=C2\SC(N3CCCCC3)=NC2=O)c2ccccc21 | 22.2% (inactive)
34 | C(=N\Nc1ccc2ccccc2n1)/c1ccc2c(c1)OCO2 | 101% (active)
35 | COc1ccc(CCNC(=O)c2ccc(CS(=O)(=O)c3ccc(Br)cc3)o2)cc1OC | 2.36% (inactive)
36 | S=C(NCCc1ccccc1)Nc1ccccc1 | 1.89% (inactive)
37 | CC(C)(C)c1ccc(SCCc2ccncc2)cc1 | 14.1% (inactive)
38 | COC(C[C@@H]1O[C@@H]1C(=O)[C@@H](C)OCc1ccccc1)OC | -3.27% (inactive)
39 | COc1ccccc1/C=N\Nc1cc(C)nc(-n2nc(C)cc2C)n1 | 70.2% (active)
40 | CCOc1ccc(/C=N/NC(=O)C(C)Sc2ccccn2)cc1OCC (stereo unspecified) | 4.44% (inactive)
41 | O=C(COC(=O)c1ccco1)Nc1ccc(Cl)cn1 | 10.9% (inactive)
42 | Cc1nc2ccccc2nc(=O)c1NNc1ccc([N+](=O)[O-])cc1 | 47.2% (active)
43 | COCCSc1nnc(NC(=O)c2cc(OC)c(OC)cc2[N+](=O)[O-])s1 | 1.43% (inactive)
44 | Cc1nc2ccccc2c(=O)n1NC(=O)c1ccccc1 | -1.87% (inactive)
45 | N#Cc1ccccc1NC(=O)c1ccc2c(c1)OCO2 | 32.1% (inactive)
46 | CCN1CCCC1CNC(=O)c1cc2c(=O)n(C)c3ccccc3c2n1C (stereo unspecified) | 3.13% (inactive)
